Compound activity from PubChem.
Most compounds without a hit are left out; they make up all but 27% or so of the library.
CYP2C9 inh: inhibitors of human CYP2C9. P11712. CYP2C9 Supersomes, luciferin-H conversion, luminescence. inhibition, % at 5 µM. actives 20% (n = 96,000);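 active = blocking of liver enzyme CYP2C9 beyond about 50% at 5 µM, limit read from the data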
CYP2C9 activ: CYP2C9 (human) activation. P11712. recombinant CYP2C9, luciferin-H conversion, luminescence; hits give high values; factor 1 = untreated enzyme, 0 = blocked. activation factor at 5 µM. actives 1.4% (n = 96,000). AID 1024;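 active = activation factor of 2 or more for CYP2C9 at a 5 µM dose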
CYP2C19 act: increases human CYP2C19 enzyme activity. recombinant CYP2C19, luciferin-H EGE luminescence; hits give high values; 0 = fully inhibited enzyme, 1 = untreated enzyme. activation factor at 5 µM. 96,000 tested, under 10 active;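 active = activation factor of at least 2 at 5 µM in the primary screen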
Target sequence (P33261 whole entry, looked up): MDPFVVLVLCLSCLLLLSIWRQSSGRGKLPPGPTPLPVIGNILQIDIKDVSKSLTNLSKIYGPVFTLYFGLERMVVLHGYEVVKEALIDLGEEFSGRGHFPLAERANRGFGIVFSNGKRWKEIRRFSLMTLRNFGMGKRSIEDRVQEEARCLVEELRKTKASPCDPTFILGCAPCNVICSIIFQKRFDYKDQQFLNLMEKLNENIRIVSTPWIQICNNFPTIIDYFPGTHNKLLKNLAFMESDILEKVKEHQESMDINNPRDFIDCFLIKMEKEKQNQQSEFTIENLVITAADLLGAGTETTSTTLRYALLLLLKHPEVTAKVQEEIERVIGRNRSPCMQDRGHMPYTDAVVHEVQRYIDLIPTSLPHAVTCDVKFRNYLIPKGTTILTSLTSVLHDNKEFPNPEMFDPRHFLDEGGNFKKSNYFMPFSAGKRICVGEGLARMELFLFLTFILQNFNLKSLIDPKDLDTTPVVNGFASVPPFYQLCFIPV
EphB4 ephrin blk: blocks human EphB4 binding to ephrin-B2. P54760. EphB4 LBD / TNYL-RAW-Alexa532 peptide, fluorescence polarization. inhibition, % at 7 µM. actives 0.15% (n = 97,000). AID 720;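 active = inhibition above the screen-wide mean inhibition plus 3 SD, cut at about 15% in these data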
CYP2C19 inhib: blocks human cytochrome P450 2C19; inhibition, % at 5 µM; actives 21% (n = 96,000); P33261; CYP2C19 Supersomes, luciferin-H EGE luminescence, 30 min;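 active = CYP2C19 inhibition above a set limit at 5 µM in the primary screen, cut at about 50% in these data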
Large screens that a line does not name were inactive.

Oc1ccc(Br)cc1CN1CCN(c2ccccc2)CC1	CYP2C9 inh 64
COc1ccc(S(=O)(=O)NC(CC(=O)N2CCC3(CC2)OCCO3)c2ccco2)cc1 (configuration not stated)	CYP2C9 inh 51.1, CYP2C19 inhib 75.9
COc1cccc(-n2c(-c3ccoc3)nc3ccccc3c2=O)c1	none
Nc1c(C(=O)NC2CCCC2)c2nc3ccccc3nc2n1CC1CCCO1 (configuration not stated)	none
Cc1cc(S(=O)(=O)NC(C)C)ccc1OCC(=O)N1CCN(Cc2ccc3c(c2)OCO3)CC1	CYP2C9 inh 59, CYP2C19 inhib 63
O=S(=O)(c1ccccc1)N1CCCCC1c1cccnc1 (configuration not stated)	CYP2C19 inhib 51.7
Oc1c(Cl)cc(Cl)cc1CN1CCN(Cc2ccccc2)CC1	none
COc1cc(C)c(CN2CCN(c3ccccc3)CC2)cc1C	CYP2C19 inhib 56
COC(=O)c1c(C)n(Cc2ccco2)c2ccc(O)cc12	none
CC1CCN(S(=O)(=O)c2ccc(NN=C(C#N)C#N)cc2)CC1	CYP2C9 inh 94
Cc1cc(C)nc(-n2c(C)nc3cc(Cl)ccc3c2=O)c1	CYP2C9 inh 90
COP(=O)(OC)C(NC(=O)C(C)(C)C)=C(Cl)Cl	none
COC(=O)C1C2c3ccccc3OC1(C)N=c1s/c(=C/c3cnn(C)c3)c(=O)n12 (configuration not stated)	none (no result: EphB4 ephrin blk)
C=CCN1C(=O)NC(=O)/C(=C/c2ccc(OC)c(CSc3ccccn3)c2)C1=O	CYP2C19 inhib 52.1
CCCCn1c(O)c(C(CC)=Nc2ccc(C(=O)O)cc2)c(=O)[nH]c1=O	none (no result: CYP2C9 inh, CYP2C9 activ, CYP2C19 act, CYP2C19 inhib)
O=C(Cc1ccccc1)OC(COCc1ccccc1)CN1CCOCC1 (configuration not stated)	CYP2C19 inhib 73
CC(=NCCC1=CCCCC1)c1c(O)n(C)c(=O)n(C)c1=O	CYP2C9 inh 50
CCOC(=O)c1c(/N=C/c2c(O)n(-c3ccc(F)cc3)c(=S)[nH]c2=O)sc2c1CCCC2	none
Cn1c(=O)n(CC(=O)N2CCC3(CC2)OCCO3)c(=O)c2ccccc21	none (no result: EphB4 ephrin blk)
C=CCN1C(=O)C2(C(C(=O)OCC)=C(N)Oc3ccccc32)c2c1c1ccccc1oc2=O (configuration not stated)	CYP2C9 inh 53
CCOC(=O)C(O)(c1cn(C)c2ccccc12)C(F)(F)F (configuration not stated)	CYP2C9 activ 2.6
O=c1c2cc(Cl)cc(Cl)c2nc(CN2CCOCC2)n1-c1ccccc1F	none
c1cc2n(c1)-c1c(ccc3c1OCO3)CNC2c1ccc2c(c1)OCO2 (configuration not stated)	CYP2C9 inh 77, CYP2C19 inhib 99
Cc1c(N=Cc2c(O)n(CCc3ccc(F)cc3)c(=O)[nH]c2=O)c(=O)n(-c2ccccc2)n1C	none
CCC1(c2ccccc2)C(=O)N(COC)C(=O)N(COC)C1=O	CYP2C19 inhib 79
CCN1CCN(c2ccc(NC(=O)C(C)C)cc2Cl)CC1	none
CCCC1COC(Cn2cncn2)(c2ccc(Cl)cc2Cl)O1 (configuration not stated)	CYP2C9 inh 77.0, CYP2C19 inhib 93.2
COc1ccccc1N1CCN(Cc2cc(C)c(C)cc2O)CC1	CYP2C9 activ 2.1, CYP2C19 inhib 79
CC(=O)O[C@]1(c2ccccc2)CCN(C)[C@H]2CCCC[C@@H]21	none (no result: CYP2C9 inh, CYP2C9 activ, CYP2C19 act, CYP2C19 inhib)
COc1ccc(Oc2cc(NC(=O)c3nn(C)cc3[N+](=O)[O-])cc([N+](=O)[O-])c2)cc1	CYP2C9 inh 90.7, CYP2C19 inhib 65.5
O=C1C2(c3ccccc3)CN3CN(C2)CC1(c1ccccc1)C3	CYP2C19 inhib 55
CNC(C(=O)c1ccccc1)C(OC(C)C)c1ccc(Cl)cc1 (configuration not stated)	CYP2C19 inhib 63
c1ccc(C2CC3CC(c4ccco4)N2O3)cc1 (configuration not stated)	none
O=C(c1cc(-c2cccnc2)nc2ccc(Cl)cc12)N1CCC2(CC1)OCCO2	none
O=C(CNS(=O)(=O)c1cccs1)N1CCC2(CC1)OCCO2	CYP2C19 inhib 51.8
O=C(COc1ccc(Br)cc1)N1CCN(Cc2c[nH]c3ccccc23)CC1	CYP2C9 inh 89, CYP2C19 inhib 86
Cn1c(O)c(C(=N)COc2cccc(Cl)c2)c(=O)n(C)c1=O	none
O=S1(=O)CC2(N3CCOCC3)CCCCCCC21 (configuration not stated)	none
CCOC(=O)c1c(C)n(Cc2ccco2)c2c1cc(O)c1ccccc12	CYP2C9 inh 82.1
CCOC(=O)c1ccc(N2C(=O)CC(N3CCC(C#N)(c4ccccc4)CC3)C2=O)cc1 (configuration not stated)	none
COP(=O)(CC(=O)O)c1ccccc1 (configuration not stated)	none
COc1ccccc1N1CCN(Cc2c(F)cccc2Cl)CC1	CYP2C9 inh 68, CYP2C19 inhib 97
CN1CSC(=S)N(C)C1	none
Cc1oc2ccc(OC(=O)N(C)C)cc2c1C(=O)OC(C)C	CYP2C9 inh 65, CYP2C19 inhib 78
O=c1[nH]c(=S)n(CCC2=CCCCC2)c(O)c1C=NCCCn1ccnc1	CYP2C9 inh 98, CYP2C19 inhib 93
C=CCC1(CN2CCCC2=O)C(=O)NC(=O)NC1=O	none
CCOC(=O)c1c(C)n(CCOC)c2ccc(O)cc12	CYP2C19 inhib 69.2
CC(C)OCCCNC(=O)c1c(N)n(Cc2cccs2)c2nc3ccccc3nc12	CYP2C9 inh 91.0 (no result: EphB4 ephrin blk)
O=C1NCCN2CCCC12 (configuration not stated)	none
CCCCn1c(O)c(C(C)=NCCN2CCCCC2)c(=O)[nH]c1=O	none
CC1(C)CC(=O)C(C=NCCN2CCN(C(=O)Cc3ccc(F)cc3)CC2)=C(O)C1	none (no result: EphB4 ephrin blk)
COC(=O)c1cc(C(O)(C(=O)OC)C(F)(F)F)c(/N=C/N(C)C)s1 (configuration not stated)	CYP2C9 inh 73, CYP2C19 inhib 83
CC1(C)C2CC=C(CN3CCC(O)CC3)C1C2 (configuration not stated)	none
Cc1ccc(S(=O)(=O)N(C)CCCC(=O)N2CCN(c3ccccn3)CC2)cc1	CYP2C19 inhib 52
CN(C)CCCN=Cc1c(O)n(CCc2ccc(F)cc2)c(=O)[nH]c1=O	none
Cc1ccc2c(c1)CNc1ccccc1O2	CYP2C19 inhib 71.3
CN(C)C(=O)Oc1ccc(Cl)c2ccccc12	CYP2C9 activ 2.1, CYP2C19 inhib 73.0
FC(F)(F)c1ccc2c(c1)ncn2C1CCN(Cc2nnnn2C2CCCCC2)CC1	CYP2C9 inh 69.3, CYP2C19 inhib 88.5
O=c1[nH]c(=S)n(CCC2=CCCCC2)c(O)c1C=NCc1cccnc1	none
